Pf growth 48h: P. falciparum growth inhibition at 48 hours (one generation). AID 504832. P. falciparum luciferase growth in erythrocytes, 48 h. 310,000 tested, 5.9% active. Potency, µM (series often up to 28.7 µM), for the others: top-dose activity change, negative = inhibition, hits mostly inhibitors; note: % is set by controls: 0 for no effect and ±100 for the full control effect
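Read-out is firefly luciferase luminescence from an integrated reporter in P. falciparum, so falling signal marks reduced parasite growth. Infected erythrocytes were at 2% hematocrit and 0.1% parasitemia (final) in Albumax-supplemented RPMI 1640.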
SARS PLP yeast: blocks SARS-CoV papain-like protease in a yeast assay | Potency, µM (titrated, usually from 32.9 µM), for the others: at the highest dose activity, positive = growth rescue, usual class: activators | AID 485353 | S. cerevisiae expressing SARS-CoV PLpro, growth rescue | 330,000 tested, 0.19% active; calls by dose curve; note: 0% is about no effect; nearly all actives have a fitted effect of over 55% in size
AmpC inh detg: AmpC beta-lactamase inhibition with detergent present. P00811. AmpC hydrolysis of nitrocefin, absorbance 480 nm, 0.01% Triton. Potency, µM (doses to about 114 µM), inactives show at the top dose activity change, negative = inhibition, hits mostly inhibitors. 370,000 tested, 0.041% active. AID 485294;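 note: 0% = no-compound wells and -100% = no-enzyme wells; nearly all actives have a fitted effect of over 25% in size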
Target sequence (P00811 whole entry, looked up): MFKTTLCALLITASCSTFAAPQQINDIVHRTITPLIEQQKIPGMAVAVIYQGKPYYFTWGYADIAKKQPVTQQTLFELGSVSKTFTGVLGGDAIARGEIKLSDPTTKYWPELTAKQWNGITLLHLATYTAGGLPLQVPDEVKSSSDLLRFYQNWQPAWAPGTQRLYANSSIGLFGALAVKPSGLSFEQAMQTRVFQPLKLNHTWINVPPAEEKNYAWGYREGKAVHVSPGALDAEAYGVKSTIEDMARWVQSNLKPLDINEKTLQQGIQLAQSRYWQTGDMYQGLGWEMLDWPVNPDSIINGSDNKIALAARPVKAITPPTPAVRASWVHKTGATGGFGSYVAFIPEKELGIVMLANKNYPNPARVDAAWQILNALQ
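20 mM phosphate pH 7.0 + 0.01% (detergent screen) or 0.0001% Triton X-100; 5.3 nM AmpC reagent; cpd preinc 15 min RT; nitrocefin (800 uM stock) to start; A480 q20 s × 4 min; Activity was normalised to no-enzyme and no-compound control wells.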
Pf growth 96h: P. falciparum growth inhibition at 96 hour, primary screen for plastid delayed-death inhibitors. P. falciparum luciferase reporter growth, 96 h. Potency, µM (top dose mostly 28.7 µM), for the others: top-dose activity change, negative = inhibition, usual class: inhibitors. 320,000 tested, 6.9% active. AID 504834; note: % is set by controls: 0 for no effect and ±100 for the full control effect
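Delayed-death screen, second-generation endpoint: infected erythrocytes, 2% hematocrit, 0.05% parasitemia final; 96 hours at 37 C, 5% CO2; luciferase detection reagent; luminescence decrease equals reduced growth.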
Sm TGR inh: S. mansoni TGR enzyme inhibition; Q962Y6; purified TGR, DTNB reduction, TNB absorbance 405 nm; Potency, µM (titrated, usually from 114 µM), without a hit: top-dose activity change, negative = inhibition, hits mostly inhibitors; 360,000 tested, 3% active; AID 485364; note: % is set by controls: 0 for no effect and ±100 for the full control effect; nearly all actives have a fitted effect of over 60% in size
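TGR 20 nM + NADPH 100 uM (dispensed conc.), cpd preinc 15 min RT; start with NADPH (500 uM addition) then DTNB (15 mM addition). Kinetic TNB absorbance, 405 nm filter. Four-parameter Hill fit across titration.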
AmpC no deterg: AmpC beta-lactamase inhibition without detergent; 330,000 tested, 0.52% active; P00811; AID 485341; AmpC nitrocefin hydrolysis, absorbance 480 nm, 0.0001% Triton; Potency, µM (doses to about 57.1 µM), inactives show top-dose activity change, negative = inhibition, hits mostly inhibitors;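 note: plate controls were no compound for no effect and no enzyme for full effect; nearly all actives have a fitted effect of over 20% in size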
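20 mM phosphate pH 7.0 + 0.01% (detergent screen) or 0.0001% Triton X-100; 5.3 nM AmpC reagent; cpd preinc 15 min RT; nitrocefin (800 uM stock) to start; A480 q20 s × 4 min; Activity was normalised to no-enzyme and no-compound control wells.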
* hit, by the source's call; ? = inconclusive; / = no result given; [ ] = dose if it differs, or a comment. Shown are actives, neighbours in structure and some others; about 12% of the full set was active somewhere. Unless noted, calls come from the whole dose curve; as a rule, active = well fitted curve in the direction sought with a large enough effect; inconclusive = small, poorly fitted or top-dose-only effect, or another doubt; inactive = no such curve, though single readings can be large; an effect the other way counts as inactive or inconclusive. Potency is the fitted concentration of half-maximal effect.

SMILES | Pf growth 48h | SARS PLP yeast | AmpC inh detg | Pf growth 96h | Sm TGR inh | AmpC no deterg
COc1ccc(/C=N/OCC(=O)NC(c2ccccc2)c2ccccc2)c(OC)c1 | ? | -20.4% | ? | ? | -0.1% | -7.2%
CC(C)C[C@H](NC(=O)c1[nH]cnc1C(=O)Nc1ccc(CNC(=O)OC(C)(C)C)cc1)C(=O)OC(C)(C)C | 8.28µM* | 3.3% | 0.5% | 6.57µM* | 39.9% | 44.3%
COCCNC(=O)CCCn1c(SCc2ccccc2Cl)nc2c(sc3ccccc32)c1=O | / | / | 11.0% | / | 23.9% | /
COc1ccccc1N1CCN(C2CCCN(Cc3c(F)cccc3F)C2)CC1 (configuration not stated) | 15.6% | 2.5% | -17.3% | -62.3% | -0.3% | 53.3%
Cc1[nH]c(C)c(Cl)c(=O)c1Cl | 6.01µM* | / | / | 3.38µM* | / | /
O=C(CN1CCN(C(=O)c2cncn2-c2ccccc2)CC1)Nc1ccccc1Cl | ? | -3.0% | -5.4% | 14.7µM* | -12.5% | 31.1%
Cc1ccc(C(=O)Nc2ccc3c(c2)N(C)C(=O)c2ccccc2S3)cc1F | / | / | 11.3% | / | 6.9% | /
Cc1ccc(C)c2[nH]c(=O)c(C(c3nnnn3Cc3ccco3)N3CCc4ccccc4C3)cc12 (configuration not stated) | 11.7µM* | 6.7% | -1.8% | 6.57µM* | 14.1µM* | 18.5%
CCn1ccc2c(OCC(=O)NCc3ccc(C)cc3)cccc2c1=O | / | / | 1.4% | / | -14.5% | /
CCCCN(Cc1cc2ccccc2[nH]c1=O)C(=O)c1cccc(Cl)c1 | / | / | 11.5% | / | 10.5% | /
CN(Cc1ccccc1)C(=O)CCC1CCN(S(C)(=O)=O)CC1 | 0.0% | -0.3% | -13.5% | 11.7µM* | 0.0% | 7.9%
C/C1=C\[C@@H](C)C/C=C/[C@H]2[C@@H]3O[C@]3(C)[C@@H](C)[C@H]3[C@H](Cc4c[nH]c5ccccc45)NC(=O)[C@]32C(=O)/C=C/C(=O)[C@@H]1O | 0.294µM* | -1.3% | 1.7% | 59.3% | -2.1% | 40.6%
O=c1cc(-c2c(F)c(F)c(F)c(F)c2F)oc2c(F)c(F)c(F)c(F)c12 | ? | -14.8% | -12.2% | -11.3% | -26.2% | -16.6%
O=C(Nc1ccccn1)C12CC3CC(CC(C3)C1)C2 | 13.1µM* | -3.9% | 1.8% | / | 20.0% | -11.0%
COc1ccc(C(=O)NC(=S)NCc2ccccc2)cc1 | 21.0% | 27.3% | -10.5% | 27.5% | 5.01µM* | -28.6%
CCOc1cc(/C=C\[N+](=O)[O-])ccc1OCC(=O)N1CCOCC1 | ? | 4.9% | 2.9% | ? | 10µM* | 55.6%
[O-][n+]1c2ccccc2c2n1CCN=C2c1ccc(Cl)cc1 | ? | -0.9% | -6.8% | 45.5% | -14.3% | -15.0%
CCOC(=O)c1c(N)sc(C(O)(C(F)(F)F)C(F)(F)F)c1-c1ccc(OC)cc1OC | 11.7µM* | -8.4% | ? | ? | 0.0% | -0.7%
Cc1ccc(C)c(NC(=O)CSc2nc3nccnc3c(=O)n2CCc2c[nH]c3ccccc23)c1 | / | / | 4.6% | / | 1.6% | /
CCOC(=O)Cc1nnc(Nc2cccc(C)c2)c2ccccc12 | -26.9% | / | -3.2% | -12.9% | -6.0% | /
